# Measurements taken from the supplement of paper PMC11732987, “Enantioselective OTUD7B fragment discovery through chemoproteomics screening and high-throughput optimisation” (Communications Chemistry, 2025).
# Values without a mark were called inactive.
# Experiments:
# Test in all cases: log2 ratio of Biotin-Ahx-Ub-VS probe labelling (fragment/DMSO); higher = less target engagement (more negative = stronger competition), active = hit call of the paper (q ≤ 0.05, log2 ratio ≤ -1)
# Details in all cases: compound concentration: 200 uM; treatment time: 3 h
# OTUD6B = target: T1, OTUD6B (UniProt Q8N6M0)
# T1 sequence (whole entry): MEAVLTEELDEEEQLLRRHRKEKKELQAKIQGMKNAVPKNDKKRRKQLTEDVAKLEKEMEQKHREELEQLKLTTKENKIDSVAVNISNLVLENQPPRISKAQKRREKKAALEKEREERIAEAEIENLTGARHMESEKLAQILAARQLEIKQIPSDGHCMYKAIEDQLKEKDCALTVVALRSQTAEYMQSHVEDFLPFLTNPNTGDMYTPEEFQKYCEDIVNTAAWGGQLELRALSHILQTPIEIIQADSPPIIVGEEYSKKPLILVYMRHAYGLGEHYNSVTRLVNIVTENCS
# Summary of the method: (§1)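 The table lists average log2 ratios of fragment over vehicle, from an unpaired t-test on global-median-normalised Spectronaut label-free quantities. Proteins with ≥2 unique peptides were used. Samples were HEK293T lysate (495 µg) treated in triplicate with fragment at 200 µM or vehicle for 3 h, then with Biotin-Ahx-Ub-VS (0.5 µM final) for 1 h, with labelled DUBs NeutrAvidin-enriched and run by diaPASEF LC-MS/MS.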
# OTUD7B = target: T2, OTUD7B (UniProt Q6GQQ9)
# T2 sequence (whole entry): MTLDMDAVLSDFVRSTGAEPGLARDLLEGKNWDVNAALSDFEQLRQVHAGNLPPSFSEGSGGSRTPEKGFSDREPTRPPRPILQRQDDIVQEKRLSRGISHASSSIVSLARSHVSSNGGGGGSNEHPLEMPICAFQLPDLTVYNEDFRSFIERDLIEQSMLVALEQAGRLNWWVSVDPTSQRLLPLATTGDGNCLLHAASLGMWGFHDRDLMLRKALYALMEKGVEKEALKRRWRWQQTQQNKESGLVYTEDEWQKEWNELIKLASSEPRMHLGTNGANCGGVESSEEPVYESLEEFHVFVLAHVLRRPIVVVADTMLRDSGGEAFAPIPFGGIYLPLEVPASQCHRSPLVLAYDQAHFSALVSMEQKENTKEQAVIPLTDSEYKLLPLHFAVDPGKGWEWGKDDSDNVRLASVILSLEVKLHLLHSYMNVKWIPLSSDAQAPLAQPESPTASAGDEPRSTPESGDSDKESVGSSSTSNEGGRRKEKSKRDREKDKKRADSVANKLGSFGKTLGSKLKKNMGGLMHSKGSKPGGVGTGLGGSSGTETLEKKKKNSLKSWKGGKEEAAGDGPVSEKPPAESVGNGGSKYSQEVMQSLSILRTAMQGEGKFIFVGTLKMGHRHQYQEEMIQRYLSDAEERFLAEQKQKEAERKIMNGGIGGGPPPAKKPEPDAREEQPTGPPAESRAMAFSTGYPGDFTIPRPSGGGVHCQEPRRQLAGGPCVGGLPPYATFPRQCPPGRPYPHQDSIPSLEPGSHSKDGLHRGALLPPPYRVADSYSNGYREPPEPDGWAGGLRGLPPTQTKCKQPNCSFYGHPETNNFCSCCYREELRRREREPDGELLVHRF
# Summary of the method: as §1
# PRPF8 = PRPF8 (UniProt Q6P2Q9)
# Summary of the method: as §1
# PSMD7 = target: T3, PSMD7 (UniProt P51665)
# T3 sequence (whole entry): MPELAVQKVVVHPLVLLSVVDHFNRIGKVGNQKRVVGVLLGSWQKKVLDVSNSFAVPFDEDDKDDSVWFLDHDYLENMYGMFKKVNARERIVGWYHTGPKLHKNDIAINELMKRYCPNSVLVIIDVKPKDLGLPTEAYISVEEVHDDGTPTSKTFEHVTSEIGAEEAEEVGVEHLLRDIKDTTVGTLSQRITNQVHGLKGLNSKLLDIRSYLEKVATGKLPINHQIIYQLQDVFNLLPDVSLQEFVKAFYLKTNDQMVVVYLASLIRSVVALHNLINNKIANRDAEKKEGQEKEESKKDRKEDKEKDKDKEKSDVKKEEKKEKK
# Summary of the method: as §1
# UCHL1 = UCHL1 (UniProt P09936)
# Summary of the method: as §1
# UCHL3 = target: T4, UCHL3 (UniProt P15374)
# T4 sequence (whole entry): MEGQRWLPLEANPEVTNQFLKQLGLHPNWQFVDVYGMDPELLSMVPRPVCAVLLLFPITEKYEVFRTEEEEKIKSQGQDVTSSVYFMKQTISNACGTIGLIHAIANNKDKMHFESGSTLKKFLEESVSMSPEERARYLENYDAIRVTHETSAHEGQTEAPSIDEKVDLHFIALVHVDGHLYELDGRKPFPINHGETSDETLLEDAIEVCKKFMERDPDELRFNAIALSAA
# Summary of the method: as §1
# UCHL5 = target: T5, UCHL5 (UniProt Q9Y5K5)
# T5 sequence (whole entry): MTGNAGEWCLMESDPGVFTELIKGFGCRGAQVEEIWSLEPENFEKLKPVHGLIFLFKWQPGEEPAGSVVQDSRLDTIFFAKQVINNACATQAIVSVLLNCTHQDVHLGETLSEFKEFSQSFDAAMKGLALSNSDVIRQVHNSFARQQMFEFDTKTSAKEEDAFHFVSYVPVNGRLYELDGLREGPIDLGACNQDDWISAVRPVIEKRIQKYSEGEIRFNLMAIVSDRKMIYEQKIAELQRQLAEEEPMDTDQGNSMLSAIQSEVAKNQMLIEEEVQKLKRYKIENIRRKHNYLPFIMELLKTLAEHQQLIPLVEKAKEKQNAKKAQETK
# Summary of the method: as §1
# USP10 = USP10 (UniProt Q14694)
# Summary of the method: as §1
# USP15 = target: T6, USP15 (UniProt Q9Y4E8)
# T6 sequence (whole entry): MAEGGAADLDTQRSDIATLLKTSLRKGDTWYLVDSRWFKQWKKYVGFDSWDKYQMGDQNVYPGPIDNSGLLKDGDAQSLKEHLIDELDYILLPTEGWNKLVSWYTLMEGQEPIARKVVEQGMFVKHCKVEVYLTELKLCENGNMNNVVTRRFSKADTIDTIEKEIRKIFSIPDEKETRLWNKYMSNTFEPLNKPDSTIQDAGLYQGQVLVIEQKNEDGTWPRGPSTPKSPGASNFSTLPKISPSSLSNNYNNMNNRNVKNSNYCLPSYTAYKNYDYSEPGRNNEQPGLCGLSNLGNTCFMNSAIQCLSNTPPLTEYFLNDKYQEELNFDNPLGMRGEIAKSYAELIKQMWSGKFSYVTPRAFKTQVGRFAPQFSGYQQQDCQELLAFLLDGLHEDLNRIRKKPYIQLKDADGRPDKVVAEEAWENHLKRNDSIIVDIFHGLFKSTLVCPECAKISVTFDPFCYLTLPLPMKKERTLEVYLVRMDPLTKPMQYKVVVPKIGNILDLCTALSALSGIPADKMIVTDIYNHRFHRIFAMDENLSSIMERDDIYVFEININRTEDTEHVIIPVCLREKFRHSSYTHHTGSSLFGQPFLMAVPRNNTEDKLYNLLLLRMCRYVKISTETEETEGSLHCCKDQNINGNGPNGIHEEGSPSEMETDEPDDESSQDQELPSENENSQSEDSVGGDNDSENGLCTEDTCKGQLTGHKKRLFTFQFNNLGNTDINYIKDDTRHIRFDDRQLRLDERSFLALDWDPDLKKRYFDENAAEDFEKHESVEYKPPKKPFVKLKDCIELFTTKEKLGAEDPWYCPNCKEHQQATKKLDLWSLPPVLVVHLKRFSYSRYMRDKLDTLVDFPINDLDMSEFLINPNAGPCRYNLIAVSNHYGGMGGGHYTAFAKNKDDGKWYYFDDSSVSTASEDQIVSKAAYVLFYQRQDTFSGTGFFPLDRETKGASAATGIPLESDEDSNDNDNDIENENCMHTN
# Summary of the method: as §1
# USP16 = USP16 (UniProt Q9Y5T5)
# Summary of the method: as §1
# Sequence of UCHL1 (P09936 whole entry, looked up): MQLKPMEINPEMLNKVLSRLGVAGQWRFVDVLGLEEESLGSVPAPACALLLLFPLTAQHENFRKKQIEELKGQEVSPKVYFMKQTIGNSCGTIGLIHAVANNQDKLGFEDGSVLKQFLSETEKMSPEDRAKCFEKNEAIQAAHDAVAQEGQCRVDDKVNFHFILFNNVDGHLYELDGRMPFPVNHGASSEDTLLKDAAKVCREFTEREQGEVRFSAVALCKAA
# Sequence of USP10 (Q14694 whole entry): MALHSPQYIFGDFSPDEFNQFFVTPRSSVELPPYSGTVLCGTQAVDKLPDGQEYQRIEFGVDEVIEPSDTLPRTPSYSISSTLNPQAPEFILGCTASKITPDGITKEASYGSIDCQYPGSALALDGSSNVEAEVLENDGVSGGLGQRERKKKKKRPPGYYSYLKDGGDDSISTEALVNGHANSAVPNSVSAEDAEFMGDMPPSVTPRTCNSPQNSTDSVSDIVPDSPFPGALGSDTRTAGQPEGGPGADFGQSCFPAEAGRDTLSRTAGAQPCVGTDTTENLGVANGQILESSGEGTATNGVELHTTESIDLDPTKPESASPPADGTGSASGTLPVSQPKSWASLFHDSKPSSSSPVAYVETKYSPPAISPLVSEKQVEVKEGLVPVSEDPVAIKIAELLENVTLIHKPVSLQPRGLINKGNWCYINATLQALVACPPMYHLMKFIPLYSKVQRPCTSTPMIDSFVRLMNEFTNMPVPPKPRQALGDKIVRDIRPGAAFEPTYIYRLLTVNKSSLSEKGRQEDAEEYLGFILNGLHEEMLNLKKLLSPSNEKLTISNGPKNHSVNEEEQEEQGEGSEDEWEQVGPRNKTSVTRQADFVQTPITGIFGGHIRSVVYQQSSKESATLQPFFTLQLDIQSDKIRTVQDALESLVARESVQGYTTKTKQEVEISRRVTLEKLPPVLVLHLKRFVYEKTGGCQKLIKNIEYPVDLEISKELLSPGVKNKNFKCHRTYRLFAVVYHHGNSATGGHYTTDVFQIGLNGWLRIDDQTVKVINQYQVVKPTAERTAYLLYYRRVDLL
# Sequence of USP16 (Q9Y5T5 whole entry, looked up): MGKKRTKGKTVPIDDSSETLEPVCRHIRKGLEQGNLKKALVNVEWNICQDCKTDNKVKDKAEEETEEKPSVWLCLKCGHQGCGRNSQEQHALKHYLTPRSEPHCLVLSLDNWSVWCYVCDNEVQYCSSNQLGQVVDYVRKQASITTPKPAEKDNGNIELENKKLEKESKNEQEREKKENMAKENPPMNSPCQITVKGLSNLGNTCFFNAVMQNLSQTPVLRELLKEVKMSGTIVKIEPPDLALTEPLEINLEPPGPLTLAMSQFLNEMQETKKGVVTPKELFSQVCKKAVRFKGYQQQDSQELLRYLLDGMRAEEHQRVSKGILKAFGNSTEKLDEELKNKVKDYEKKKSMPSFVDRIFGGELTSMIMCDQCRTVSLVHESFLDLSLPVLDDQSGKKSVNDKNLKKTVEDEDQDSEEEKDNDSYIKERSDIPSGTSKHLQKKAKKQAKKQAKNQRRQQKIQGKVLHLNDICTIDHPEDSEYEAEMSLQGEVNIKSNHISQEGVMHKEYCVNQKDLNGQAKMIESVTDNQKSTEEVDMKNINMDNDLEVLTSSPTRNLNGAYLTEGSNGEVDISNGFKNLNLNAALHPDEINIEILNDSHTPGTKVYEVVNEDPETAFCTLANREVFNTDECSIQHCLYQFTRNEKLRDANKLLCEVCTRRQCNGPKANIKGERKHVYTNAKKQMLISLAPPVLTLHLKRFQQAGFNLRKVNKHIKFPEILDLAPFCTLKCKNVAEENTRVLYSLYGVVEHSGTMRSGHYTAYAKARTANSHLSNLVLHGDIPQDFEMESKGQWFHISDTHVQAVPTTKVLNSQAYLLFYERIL
compound,measurement,setting,value
N#Cc1ccc(Cl)cc1NC(=O)CCl,log2 ratio of Biotin-Ahx-Ub-VS probe labelling,OTUD6B,-0.0498
same,log2 ratio of Biotin-Ahx-Ub-VS probe labelling,OTUD7B,-1.73 (active)
same,log2 ratio of Biotin-Ahx-Ub-VS probe labelling,PRPF8,0.00848
same,log2 ratio of Biotin-Ahx-Ub-VS probe labelling,PSMD7,-0.0625
same,log2 ratio of Biotin-Ahx-Ub-VS probe labelling,UCHL1,-1.01 (active)
same,log2 ratio of Biotin-Ahx-Ub-VS probe labelling,UCHL3,0.385
same,log2 ratio of Biotin-Ahx-Ub-VS probe labelling,UCHL5,0.0193
same,log2 ratio of Biotin-Ahx-Ub-VS probe labelling,USP10,-0.153
same,log2 ratio of Biotin-Ahx-Ub-VS probe labelling,USP15,-0.0346
same,log2 ratio of Biotin-Ahx-Ub-VS probe labelling,USP16,-0.655
